High-throughput results (PubChem BioAssay)
A selection: hits, their analogues and other compounds. The true share with any hit is near 2.2%.
Ba/F3 V617F tox: loss of viability in JAK2V617F-driven Ba/F3 cells; Ba/F3 EpoR-JAK2V617F viability, ATP luminescence; inhibition, % at 5.6 µM; actives 1.1% (n = 220,000); AID 1446;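 active = inhibition above the campaign mean plus 3 SD over all tested compounds, cut at about 24% in these data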;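 note: cytokine-independent growth of Ba/F3 cells driven by EpoR plus mutant JAK2; 0% = DMSO-treated cells and 100% = JAK inhibitor I control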
aSyn 5UTR inh: MLPCN primary screen, SNCA 5' untranslated region | alpha-synuclein 5'UTR reporter, inhibitor activity | inhibition, % (tested at 7.5 µM) | actives 0.82% (n = 300,000) | AID 1813; in the data active = inhibition above about 60%;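 note: H4 neuroglioblastoma cells stably carrying SNCA 5'UTR luciferase fusion; 0% = DMSO wells and 100% = positive control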
KLF5 inhibitor: inhibitors of KLF5 expression; inhibition, % at 5 µM; actives 0.23% (n = 290,000); DLD-1 KLF5 promoter-luciferase reporter, luminescence; AID 1700;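 active = inhibition above a per-plate limit of that plate's mean compound inhibition plus 3 SD, cut at about 60% in these data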;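 note: 0% = DMSO wells and 100% = LY294002 at 200 µM; higher means less KLF5 promoter-driven luciferase light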
APP transl inh: APP translation inhibition | actives 0.82% (n = 190,000) | SH-SY5Y APP 5'UTR-luciferase reporter, luminescence | inhibition, % at 2 µM;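 active = inhibition above a set limit, derived from the sample mean plus 3 SD, cut at about 45% in these data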
IEC-6 tox-1: kills IEC-6 intestinal cells in KLF5 counter-screen; IEC-6 cytotoxicity, luminescence viability; inhibition, % at 5 µM; actives 0.78% (n = 290,000); AID 1825;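 note: 0% = plate median of test compound wells and 100% = cytotoxic reference compound wells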
BaF3 parental: counter-screen for JAK2V617F inhibitors: parental Ba/F3 viability inhibitors; CellTiter-Glo ATP luminescence; inhibition, % at 5.6 µM; actives 1.1% (n = 220,000); AID 1486;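 active = inhibition above a per-campaign cutoff, the mean inhibition of all tested compounds plus 3 SD, cut at about 27% in these data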;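 note: 0% = DMSO wells and 100% = JAK Inhibitor I control wells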
KLF5 inh confirm: confirmation of KLF5 inhibitors; AID 1834; actives 79% (n = 610); DLD-1 KLF5 promoter firefly luciferase reporter, luminescence; inhibition, % at 4 µM; shares compounds with KLF5 inhibitor;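 active = inhibition above a set limit taken from the earlier primary screen, cut at about 63% in these data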;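 note: 0% = DMSO wells and 100% = LY294002 at 200 µM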
IEC-6 tox-2: kills rat IEC-6 cells in KLF5 counter-screen; AID 1905; actives 56% (n = 610); IEC-6 rat intestinal cells, viability luminescence; shares compounds with KLF5 inhibitor; inhibition, % at 4 µM; in the data active = inhibition above about 23%;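 note: cells exposed to compounds for 48 hours before viability read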
IEC-6 tox confirm: confirmation of cytotoxic compounds in rat IEC-6 intestinal epithelial cells | shares compounds with IEC-6 tox-1 | IEC-6 rat intestinal epithelial viability, luminescence | inhibition, % at 5 µM | actives 63% (n = 1,900);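 note: 0% = vehicle and 100% = reference cytotoxic drug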
* = called active by the depositor; . = no result given. Cut-off read from the data, not from the text of the source, unless noted: active = inhibition above about 22%; inactive = the rest.

SMILES	Ba/F3 V617F tox	aSyn 5UTR inh	KLF5 inhibitor	APP transl inh	IEC-6 tox-1	BaF3 parental	KLF5 inh confirm	IEC-6 tox-2	IEC-6 tox confirm
CC(=NC1CCCC1)c1c(C)[nH]n(-c2nc3ccccc3s2)c1=O	2	94*	72*	-61	1	6	26	3	.
O=C(O)c1cccnc1SCc1cccc(Br)c1	.	-20	11	.	7	.	.	.	.
COc1ccc(OC)c(Nc2cc(C)nc3nc(C)nn23)c1	-2	-10	92*	-1	4	7	81*	0	.
Cc1nn(-c2ccccc2)c(N)c1N=Nc1cccnc1	1	-48	-28	-51	8	6	.	.	.
Cc1ccc(C(=O)c2cc([N+](=O)[O-])ccc2N2CCOCC2)c(C)c1	76*	98*	74*	94*	91*	84*	84*	70*	59*
CC1CC(C)CN(CCCNC(=O)C2CCCN(S(=O)(=O)N3CC(C)CC(C)C3)C2)C1 (configuration not stated)	.	31	-32	.	3	.	.	.	.
COc1ccc(NC(=O)/C(Cl)=C(/Cl)S(=O)Cc2ccccc2)cn1 (configuration not stated)	99*	121*	96*	.	100*	102*	107*	73*	90*
O=C(N/N=C/c1ccc(OC(=O)c2ccc(Br)cc2)cc1)c1ccncc1	.	-14	-13	.	-6	.	.	.	.
COc1ccc(C(=O)N(C)CCCC2CCCC2)cc1OC1CCN(C(C)C)CC1	.	-5	-16	.	2	.	.	.	.
O=c1c2ccccc2cnn1-c1nc2ccccc2[nH]1	65*	98*	105*	69*	54*	65*	100*	52*	60*
CCOc1ccc(S(=O)(=O)NCc2ccccn2)cc1NC(=O)c1ccccc1F	.	76*	70*	.	88*	.	81*	55*	58*
Cc1ccc(-c2nc(CNC(=O)c3ccco3)cs2)cc1	.	-39	-14	.	-8	.	.	.	.
O=C(OCC1OC2C(Oc3nc(=O)ccn32)C1O)c1ccccc1 (configuration not stated)	0	-2	-4	-10	3	1	.	.	.
Cc1ccc(NC(=O)N2CCc3ccccc32)cc1	-3	-18	-49	-170	5	3	.	.	.
CN(C)c1ncnc2c1ncn2C1OC(CO)C(O)C1O (configuration not stated)	8	108*	65*	40	51*	13	70*	48*	71*
CCCCCCCCC[n+]1cccc2c3ccccc3ccc21	101*	69*	75*	29	60*	92*	71*	39*	72*
O=C(CNC(=O)c1ccco1)N=Nc1c(O)n(CCc2ccccc2)c2ccccc12	74*	48	71*	.	85*	68*	83*	72*	67*
O=C(Cn1c(=O)oc2ccc(Cl)cc21)Nc1ccon1	.	-4	-19	.	-7	.	.	.	.
Cc1ccc(/C=C2\SC(=S)N(CCC(=O)NNC(=O)c3ccccc3O)C2=O)cc1	.	34	5	.	-1	.	.	.	.
Cc1ccc(C(=O)OCC(=O)N(C)c2c(N)n(Cc3ccccc3)c(=O)[nH]c2=O)s1	.	-2	.	.	.	.	.	.	.
COc1cc(C(=O)N2CCCN(C)CC2)cc(OC)c1C	.	10	-28	.	2	.	.	.	.
O=C(N/N=C/c1cc(Br)ccc1O)c1ccncc1	6	1	84*	.	22*	4	89*	11	29*
COc1ccccc1-c1nnc(Nc2nc3c(OC)cccc3s2)o1	72*	81*	59	87*	69*	76*	.	.	73*
Cc1c(C(=O)OCc2ccccc2)[nH]c2c1C(=O)CC(c1ccco1)C2 (configuration not stated)	68*	34	77*	94*	81*	73*	80*	56*	52*
Cc1nc2ccccn2c1-c1csc(NCc2ccco2)n1	-1	-20	-15	-6	0	1	.	.	.
COc1cccc(N2CCN(C(=O)c3ccc(CS(=O)c4ccccc4C)o3)CC2)c1 (configuration not stated)	.	108*	68*	.	78*	.	75*	64*	58*
